# PubChem BioAssay AID493244 (The Scripps Research Institute Molecular Screening Center, 2011)
# Screen size: about 340,000 compounds; about 390 (0.11%) were called active. This is one part of a sample in which actives are shown more often than they occur.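 The calls were made as follows: active = inhibition above the mean inhibition of all tested compounds plus 3 SD (cut at about 17% in these data); inactive = the rest.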
# Biological target: Troponin I, cardiac muscle (Homo sapiens) + Troponin T, cardiac muscle (Homo sapiens) + Troponin C, slow skeletal and cardiac muscles (Homo sapiens) (UniProt P19429+P45379+P63316)
# Experiment: cardiac RTF calcium sensitivity inhibitors, primary screen, biochemical, IANBD-TnC fluorescence, EC70 calcium (AID 493244);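 also: assay run at fixed EC70 calcium of 1.6 mM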
# Settings: IANBD-labeled cardiac RTF, Ca2+ fluorescence; at 7.15 µM; stronger effect = higher value
row,Compound,inhibition
1,O=C(CNC(=O)C12CC3CC(CC(C3)C1)C2)OCC(=O)N1CCCCC1,-10.1% (inactive)
2,CSCCC1NC(=O)N(CC(=O)Nc2cccc(S(=O)(=O)N3CCCCCC3)c2)C1=O (stereo not drawn),-6.38% (inactive)
3,O=C(Nc1ccc(Br)cc1F)C1CC(=O)N(C2CCCCC2)C1 (stereo not drawn),-4.05% (inactive)
4,COc1ccc(C(=O)NC2CC2)cc1OC1CCN(C/C=C/c2ccccc2)CC1,0.64% (inactive)
5,Cc1nc2ccc(S(=O)(=O)NCC(=O)O)cc2s1,-1.72% (inactive)
6,COc1ccc(NS(=O)(=O)c2cc(NC(=O)COc3ccccc3F)ccc2OC)cc1,-0.92% (inactive)
7,Cc1ccc2c(cnn2C(=O)CCC(=O)NC2CCCC2)c1,6.54% (inactive)
8,O=C(Nc1ccccc1)c1nnsc1S(=O)(=O)c1ccc(Cl)cc1,-4.97% (inactive)
9,Cc1cc2oc(=O)cc(-c3ccccc3)c2c(C)c1-c1ccc(OC(F)(F)F)cc1,-2.33% (inactive)
10,O=C(N/N=C/c1ccccc1O)/C(=C/c1ccccc1)CCO,-2.95% (inactive)
11,C=CCC(CC=C)(C(N)=O)c1ccccc1,-6.01% (inactive)
12,O=c1ccc2c(-c3ccccc3S(=O)(=O)O)c3ccc(O)c(O)c3oc-2c1O,141% (active)
13,O=C(Nc1cccnc1)c1cc2cc(Br)ccc2oc1=O,3.93% (inactive)
14,O=C(NCCC1CCCCN1S(=O)(=O)c1ccc(F)cc1)C(=O)NC1CC1 (stereo not drawn),-3.06% (inactive)
15,N=c1n(Cc2ccc(Cl)cc2)c2ccccc2n1CC(O)c1ccco1 (stereo not drawn),-16.9% (inactive)
16,Cc1nnc(NC(=O)CCC(=O)N2CCC(C)CC2)s1,-6.77% (inactive)
17,CC1(C)CC(=O)C=C(NCc2ccncc2)C1,-4.04% (inactive)
18,CC1CCCCC1NC(=O)COC(=O)Cc1ccc(Br)cc1 (stereo not drawn),-1.84% (inactive)
19,CCc1nnc(NC(=O)c2cc(S(=O)(=O)N3CCN(CC)CC3)ccc2Cl)s1,-8.17% (inactive)
20,COc1ccc(C)cc1S(=O)(=O)N(CC(=O)Nc1cccc([N+](=O)[O-])c1)c1ccc(C)cc1,0.11% (inactive)
21,Cn1cnc([N+](=O)[O-])c1Sc1ccccc1,7.04% (inactive)
22,O=C1N=C2SCCN2/C1=C\c1c(Cl)cccc1Cl,-0.73% (inactive)

row,Compound,inhibition
1,CCOC(=O)C1Cn2c(nc3c(c2=O)C(C)(CC)Cc2ccccc2-3)S1 (stereo not drawn),-5.87% (inactive)
2,COc1ccc(Cl)cc1NC(=O)[C@@H]1CCCN1C(=O)c1cccs1,5.41% (inactive)
3,CCC(NC(=O)c1cc(COc2ccc(F)c(F)c2)on1)c1ccncc1 (stereo not drawn),-0.88% (inactive)
4,COc1cccc2cc(C(=O)NCc3ccc(C)cc3)c(=N)oc12,0.64% (inactive)
5,C/C(=N\NC(=O)C(N)=O)c1ccc2c(c1)OCCO2,17.1% (active)
6,O=C(COC(=O)c1ccccc1Cl)NC1CCCCCCC1,3.26% (inactive)
7,OCCC1CN(Cc2ccc(Oc3ncccn3)cc2)CCN1CCc1ccccc1 (stereo not drawn),-5.37% (inactive)
8,Cn1c2c(c(=O)n(C)c1=O)C(c1ccc(O)cc1)Nc1ccccc1O2 (stereo not drawn),3.38% (inactive)
9,Cc1ccc(S(=O)(=O)N(CC(=O)N2CCc3ccccc3C2)c2cccc(Cl)c2)cc1,-9% (inactive)
10,CNC(=O)COc1ccc(S(=O)(=O)Nc2ccccc2)cc1,-0.29% (inactive)
11,COc1cc(OC)cc(C(=O)NCC(=O)OCC(=O)NC(C)CCc2ccccc2)c1 (stereo not drawn),-1.01% (inactive)
12,COc1ccc(S(=O)(=O)NC(C)c2ccccc2)cc1C(=O)N1CCCCC1 (stereo not drawn),-3.2% (inactive)
13,Cc1ccc(OC(=O)CCC(=O)Nc2ccc(Br)cc2)cc1,-3.9% (inactive)
14,Cc1cc(C)nc(Nc2n[nH]c(-c3ccccc3N)n2)n1,2.72% (inactive)
15,O=C(/C(=N\O)n1cncn1)c1ccc(Br)cc1Br,-6.03% (inactive)
16,Cc1ccc(C(=O)NCCc2nnc(SCC(=O)Nc3cccc(C(=O)O)c3)n2C)cc1,-8.53% (inactive)
17,O=C(Nc1ccc2c(c1)CCC2)c1cccc(S(=O)(=O)Nc2ccccc2Cl)c1,3.16% (inactive)
18,Cc1ccc2nc(Nc3ncc4c(n3)CC(C)(C)CC4=O)nc(C)c2c1,-5.46% (inactive)
19,NC(=O)C1(N2CCCCC2)CCN(C(=O)c2ccc(C#Cc3ccccc3)o2)CC1,-7.6% (inactive)
20,O=C(COC(=O)c1ccccc1SCC(=O)NC1CCCCC1)NC1CCCCC1,1.46% (inactive)
21,Cc1ccc(CSc2ccc(S(=O)(=O)N3CCCCC3)cn2)cc1,-3.54% (inactive)
22,Cc1cc(C)n(Cc2cnc(N3CCOCC3)s2)n1,9.55% (inactive)

row,Compound,inhibition
1,O=S(=O)(Oc1ccccc1C(=S)N1CCOCC1)c1ccc(Cl)cc1,1.09% (inactive)
2,CCCCN(C(=O)CSCc1ccc(C)cc1)c1c(N)n(Cc2ccccc2)c(=O)[nH]c1=O,-2.92% (inactive)
3,Cc1ccc(CN2CC(C(=O)NNC(=O)Cn3ccc(C(F)(F)F)n3)CC2=O)cc1 (stereo not drawn),-7.66% (inactive)
4,CC(=O)c1nn(-c2cccc(C(F)(F)F)c2)c(=O)[nH]c1=O,-1.11% (inactive)
5,COc1cccc(CNC(=O)C(=O)NCCC2CCCCN2S(=O)(=O)c2ccc(C)cc2)c1 (stereo not drawn),18.4% (active)
6,COc1ccccc1S(=O)(=O)NCc1ccc(C(=O)N(C)Cc2ccc(F)cc2)cc1,4.86% (inactive)
7,Cc1ccccc1N(C(=O)Cc1cccs1)C(C(=O)NC1CCCCC1)c1cn(C)nc1C (stereo not drawn),-6.48% (inactive)
8,COC(=O)CCc1sc(Nc2ccc(Br)cc2)nc1-c1ccc(OC)cc1,20.8% (active)
9,O=S(=O)(c1ccccc1)c1nc(Cc2ccccc2)oc1N1CCOCC1,-3.71% (inactive)
10,NC1=NC(c2ccc([N+](=O)[O-])cc2)N(c2ccc(F)cc2)C(N)=N1 (stereo not drawn),4.59% (inactive)
11,Cc1c(S(=O)(=O)N2CC(C)CC(C)C2)c(=O)n(C)c(=O)n1C (stereo not drawn),-1.29% (inactive)
12,Cc1ccc(NC(=O)CN(C)C(=O)c2ccc(Br)o2)cc1,-14.7% (inactive)
13,Cc1ccc(NC(=O)NC2CCCCC2)cc1S(=O)(=O)N1CCOCC1,21.9% (active)
14,COc1ccc(C2CC(=O)NC(=O)C2)cc1,-0.2% (inactive)
15,CCN(CC)C(=O)[C@H]1CC(CC(=O)NCc2ccco2)C(=O)N2CCc3c([nH]c4ccccc34)[C@]12C (stereo partly drawn),-0.12% (inactive)
16,Cc1nc(-c2ccccc2)sc1-c1nnc(C2CC2)o1,-8.96% (inactive)
17,COc1ccc(/C=C(/NC(=O)c2ccccc2)C(=O)Nc2cccc(C(=O)O)c2)cc1,-3.42% (inactive)
18,C=CCC1(C(=O)N(C)Cc2ccccc2)CCN(C(=O)OC(C)(C)C)CC1,-8.43% (inactive)
19,C[N+](C)(C)CCNC(=O)c1cc[n+](Cc2ccccc2)c(/C=N/O)c1,0.25% (inactive)
20,COc1ccc2c(c1)cc1n2CCN=C1NN,-7.01% (inactive)
21,COc1ccc(-n2c(C)cc(C(=O)CN3C(=O)NC4(CCc5ccccc54)C3=O)c2C)cc1 (stereo not drawn),-0.58% (inactive)
22,O=C(O)CCCCOn1ccnc1,-6.34% (inactive)

row,Compound,inhibition
1,C=CCNC(=O)COC(=O)c1ccccc1C(=O)N(C)C1CCCCC1,18.3% (active)
2,Cc1cc(C(=O)Nc2ccc(C)c(S(=O)(=O)N3CCOCC3)c2)c2ccccc2n1,5.27% (inactive)
3,O=C1COc2ccc(C(=O)COC(=O)C3CC(O)CN3S(=O)(=O)c3ccc(Cl)cc3)cc2N1 (stereo not drawn),-1.25% (inactive)
4,O=C1c2ccccc2C(Nc2ccc3c(c2)OCCO3)N1Cc1ccco1 (stereo not drawn),0.13% (inactive)
5,CC(C(=O)NC1CCCCC1)N1C(=O)c2cccc3cccc1c23 (stereo not drawn),5.31% (inactive)
6,Cc1cc(C)cc(OCC(=O)NNC(=O)CCN2C(=O)c3ccccc3C2=O)c1,-1.71% (inactive)
7,CCN(CC)S(=O)(=O)c1ccc(N2CCOCC2)c(NC(=O)C2CSC3(C)CCC(=O)N23)c1 (stereo not drawn),-5.18% (inactive)
8,Cc1ccc(NC(=O)C2CCC(C(C)(C)C)CC2)cc1S(=O)(=O)N1CCOCC1 (stereo not drawn),-8.96% (inactive)
9,O=C(O)c1ccccc1N=N/C(=N/Nc1cc(S(=O)(=O)O)ccc1O)c1ccccc1,5.68% (inactive)
10,CCCCOc1ccc(C(=O)NCC(=O)OCC(=O)N2CCN(S(=O)(=O)c3ccc(C)cc3C)CC2)cc1,-7.59% (inactive)
11,CN(C)c1ccc(NC(=O)CN2C3CCCC2CC(NC(=O)c2ccccc2)C3)cc1 (stereo not drawn),1.88% (inactive)
12,Cc1cc(C)c2nc(SCC(=O)N(C)C3CCS(=O)(=O)C3)cc(C)c2c1 (stereo not drawn),-11.7% (inactive)
13,Cc1ccsc1C(C(=O)NC1CCCCC1)N(C(=O)Cc1cccs1)C1CC1 (stereo not drawn),-0.55% (inactive)
14,O=C1Nc2c(Br)cc(Br)cc2C1(O)N1CCOCC1 (stereo not drawn),-1.44% (inactive)
15,Cc1ccc(CNC(=O)Cc2cn(C)c3ccccc23)cc1,-0.42% (inactive)
16,CCN(CC)CCNC(=O)c1ccc(NC(=O)c2c(F)cccc2Cl)cc1,-3.23% (inactive)
17,Cc1cc(CNC(=O)C2CCC(=O)N(CCc3ccc(Cl)cc3)C2)no1 (stereo not drawn),1.17% (inactive)
18,Cc1nc2ccc(NC(=O)c3cccc(S(=O)(=O)N4CCOCC4)c3)cc2s1,7.38% (inactive)
19,COc1ccc(NC(=O)CC2COc3ccccc3O2)c(OC)c1 (stereo not drawn),17.3% (active)
20,NS(=O)(=O)c1cccc(NC(=O)CC23CC4CC(CC(Br)(C4)C2)C3)c1,-5.43% (inactive)
21,CN(c1ccccc1)S(=O)(=O)c1cccc(NC(=O)Cc2ccc(Cl)cc2)c1,11.1% (inactive)
22,COc1ccc(CNC(=O)CN2C(=O)c3ccccc3S2(=O)=O)cc1,-0.78% (inactive)
